Assay outcomes from PubChem.
Rows were chosen to be rich in hits. Some 5.4% of all compounds tested hit in one or more screens of this group.
VACV mCherry inh – inhibitors of vaccinia virus infection (mCherry reporter signal); Vaccinia virus mCherry reporter infection, fluorescence; Potency, µM (titrated, usually from 36.5 µM), without a hit: at the top dose activity change, negative = inhibition, hits mostly inhibitors; hit rate 0.63% among 310,000; calls by dose curve; tested in A549 cells; note: nearly all actives have a fitted effect of over 35% in size
VACV Venus inh – vaccinia inhibition (Venus reporter). Vaccinia virus Venus reporter expression, fluorescence. Potency, µM (doses to about 36.5 µM), inactives show at the top dose activity change, negative = inhibition, most hits filed as inhibitors. hit rate 0.46% among 330,000. AID 720580; calls by dose curve; tested in A549 cells; note: nearly all actives have a fitted effect of over 30% in size
LASV entry inh – blocks Lassa virus binding to or entry into cells. Lassa virus pseudotype entry inhibition, cell reporter. Potency, µM (top dose mostly 37.9 µM), without a hit: at the highest dose activity change, negative = inhibition, usual class: inhibitors. hit rate 1.2% among 300,000. AID 540256; calls by dose curve; tested in HEK293 cells; note: nearly all actives have a fitted effect of over 50% in size
FMDV antiviral – blocks foot and mouth disease virus; FMDV antiviral cell-based qHTS; Potency, µM (top dose mostly 57.9 µM), inactives show at the top dose activity change, negative = inhibition, most hits filed as inhibitors; hit rate 1.2% among 410,000; AID 1159524; calls by dose curve; tested in HEK293T cells; note: read-out not given here; nearly all actives have a fitted effect of over 45% in size
Sm TGR inh – inhibitors of Schistosoma mansoni thioredoxin glutathione reductase | Q962Y6 | purified TGR, DTNB reduction, TNB absorbance 405 nm | Potency, µM (series often up to 114 µM), for inactives: top-dose activity change, negative = inhibition, usual class: inhibitors | hit rate 3% among 360,000 | AID 485364; active = well fitted inhibition curve with a large enough effect; inconclusive = small, poorly fitted or top-dose-only effect; inactive = no such curve, though single readings can be large or run the other way; note: nearly all actives have a fitted effect of over 60% in size
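First, TGR (20 nM dispensed) and NADPH were mixed with compound. Second, a 15 min room-temperature incubation followed. Third, further NADPH and then DTNB were added to start the reaction. Finally, TNB absorbance was monitored kinetically.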
MARV entry inh – blocks Marburg virus binding to or entry into cells; AID 540276; Marburg virus pseudotyped entry inhibition, cell reporter; Potency, µM (top dose mostly 37.8 µM), for the others: top-dose activity change, negative = inhibition, usual class: inhibitors; hit rate 1.8% among 300,000; calls by dose curve; tested in HEK293 cells
Starred values were filed as active, the others as inactive; [ ] = another dose, or the depositor's remark. % is set by controls: 0 for no effect and ±100 for the full control effect; potency is the fitted concentration of half-maximal effect.

For COCCN1C(=O)NC(c2cccc(F)c2)C(C(=O)OC)=C1C (stereo not drawn) the results were MARV entry inh 1%[14.2 µM].
For COc1ccccc1NC(=O)CN1CCN(CC(=O)Nc2ccc(F)cc2)CC1 the results were VACV Venus inh inconclusive, LASV entry inh 2%, FMDV antiviral -12%, Sm TGR inh -4% and MARV entry inh -19%.
For Cc1ccc(-n2c(-c3ccco3)nc3c(cnn3-c3ccccc3Cl)c2=O)cc1 the results were VACV mCherry inh -11%, VACV Venus inh -8%, LASV entry inh 6%[46.1 µM], FMDV antiviral -24%, Sm TGR inh -2% and MARV entry inh 13%[46.1 µM].
`Oc1cccc(NC(=S)Nc2ccccc2)c1` gave VACV mCherry inh inactive, VACV Venus inh -1%, FMDV antiviral 17% and Sm TGR inh 16µM*.
`C/C(CCN1CCc2nc(-c3ccccc3)c(-c3ccccc3)cc2C1)=N\O[C@H](C)CN1CCCCc2nc(C)c(C)cc21` gave MARV entry inh 25%[14.2 µM].
Screening Cc1c(C(=O)N2CCC(C)CC2)c(S(=O)(=O)Nc2cccc(C#N)c2)c(C)n1C returned VACV mCherry inh -11%, VACV Venus inh -5%, LASV entry inh 21%[46.1 µM], FMDV antiviral 53% and Sm TGR inh -3%.
`COc1ccc(CC(=O)Nc2nc(-c3ccc(OC)c(OC)c3)cs2)cc1OC` gave VACV mCherry inh -25%, VACV Venus inh -27%, LASV entry inh inconclusive, FMDV antiviral inconclusive, Sm TGR inh 10% and MARV entry inh inconclusive.
CC(=O)NC(c1ccco1)c1cc(Cl)c2ccc(N3CCCCC3)nc2c1O (stereo not drawn) was read as Sm TGR inh 10µM*.
For CCN(c1ccccc1)S(=O)(=O)c1ccc(Cl)c(NC(=O)CNC(C)c2ccccc2)c1 (stereo not drawn) the results were VACV mCherry inh inconclusive, VACV Venus inh inconclusive, LASV entry inh inconclusive, FMDV antiviral -28% and MARV entry inh inconclusive.
For COc1ccc(-n2nnnc2SCC(=O)N2CCOCC2)cc1 the results were VACV mCherry inh inactive, VACV Venus inh -5%, FMDV antiviral 28% and Sm TGR inh 2%.
`COc1ccc(S(=O)(=O)NCCS(=O)(=O)N2CCN(c3ccccc3F)CC2)cc1` gave VACV mCherry inh inactive, VACV Venus inh -15%, LASV entry inh inconclusive, FMDV antiviral 10% and Sm TGR inh -11%.
For CC1=CC(=O)C(C(C)C)=C/C1=N/OC(=O)c1cccc([N+](=O)[O-])c1 the results were VACV mCherry inh -28%, VACV Venus inh -12%, LASV entry inh -19%, Sm TGR inh 45µM* and MARV entry inh -1%.
For Cc1cccc2c(C(=O)N3CCN(C(=O)c4ccco4)CC3)cc(-c3cccc(Br)c3)nc12 the results were VACV mCherry inh inactive, VACV Venus inh -22%, LASV entry inh inconclusive, FMDV antiviral 18µM*, Sm TGR inh -14% and MARV entry inh inconclusive.
`CCC(=O)c1ccc2c(c1)N(CCCN(C)C)c1ccccc1S2` gave VACV mCherry inh inconclusive, VACV Venus inh -26%, LASV entry inh inconclusive, FMDV antiviral -16% and MARV entry inh 21µM*.
COc1ccc(-c2nc(CN3CCN(c4ncnc5ccccc45)CC3)c(C)o2)c(OC)c1 was read as LASV entry inh inconclusive, FMDV antiviral 20µM*, Sm TGR inh inconclusive and MARV entry inh 15µM*.
For CN[C@@H]1C[C@@H](c2ccc(Cl)c(Cl)c2)c2ccccc21 the results were LASV entry inh 13µM*, Sm TGR inh -1% and MARV entry inh 4.6µM*.
Screening COc1ccc(-c2nc3c(C(=O)NCCN(C)C)cccc3c3ccccc23)cc1 returned VACV mCherry inh -14%, VACV Venus inh inconclusive, LASV entry inh inconclusive, FMDV antiviral -24% and MARV entry inh inconclusive.
For CCOc1ccc(-c2cc3nc(C4CCN(C(=O)OC(C)(C)C)CC4)c(C(=O)Nc4c(C)cccc4C)cn3n2)cc1 the results were VACV mCherry inh -7%, VACV Venus inh -16%, LASV entry inh -4%[46.1 µM], FMDV antiviral -6%, Sm TGR inh 5% and MARV entry inh 7.1µM*.
Cc1[nH]nc2ccc(-c3cncc(OC[C@@H](N)Cc4c[nH]c5ccccc45)c3)cc12 was read as VACV mCherry inh inconclusive, VACV Venus inh 0.89µM* and FMDV antiviral inconclusive.
For CNC(=O)COC(=O)c1ccccc1C(=O)c1ccc(Cl)c([N+](=O)[O-])c1 the results were VACV mCherry inh inconclusive, VACV Venus inh inconclusive, FMDV antiviral inconclusive and Sm TGR inh 35µM*.
`C1=NCCc2c1[nH]c1ccccc21` gave VACV mCherry inh inactive[7.34 µM], VACV Venus inh -17%[7.34 µM], LASV entry inh 5µM*, FMDV antiviral -2% and MARV entry inh inconclusive.
CCOc1ccc(-c2cc(C(=O)N/N=C/c3cccnc3)c3ccccc3n2)cc1 was read as VACV mCherry inh inconclusive, VACV Venus inh -15%, LASV entry inh inconclusive, FMDV antiviral -11%, Sm TGR inh -23% and MARV entry inh inconclusive.
`NC(=O)CN1C[C@@H](O)CC1=O` gave MARV entry inh 1%.
CCN1/C(=C/c2cc[n+](C)cc2)C=Cc2cc(C)ccc21 was read as VACV mCherry inh inconclusive, VACV Venus inh -3%, LASV entry inh inconclusive, FMDV antiviral 5µM*, Sm TGR inh -2% and MARV entry inh inconclusive.
`Cc1ccccc1C1(CC(=O)N2CCCCC2c2cccnc2)CC(=O)N(C2CCCC2)C1=O` (stereo not drawn) gave VACV mCherry inh -18%, VACV Venus inh -21% and FMDV antiviral 26%.
Screening Cc1ccc(S(=O)(=O)Nc2cc(C)c(O)c(S(=O)(=O)c3ccc(C)cc3)c2)cc1 returned LASV entry inh 19%, FMDV antiviral 60%, Sm TGR inh 45µM* and MARV entry inh 0%.
`COc1ccccc1N1C(=N)S/C(=C\c2ccc(-c3ccccc3C(=O)O)o2)C1=O` gave VACV mCherry inh -9%, VACV Venus inh 11%, LASV entry inh -24%, FMDV antiviral -11%, Sm TGR inh 20µM* and MARV entry inh 9%.
`Cc1c(C(=O)NCCC2=CCCCC2)oc2ccc(S(=O)(=O)N3CCC4(CC3)OCCO4)cc12` gave VACV mCherry inh inconclusive, VACV Venus inh inconclusive, LASV entry inh inconclusive, FMDV antiviral 18µM*, Sm TGR inh -13% and MARV entry inh inconclusive.
